Sampled rows, rich in hits. Any-hit rate of the full collection: about 1%.
HUVEC tox TNFa: toxic to HUVEC cells under TNF alpha stimulation; HUVEC TNFalpha-stimulated, Hoechst cell count, imaging; cell count reduction, % at 2 µM; actives 0.17% (n = 93,000); AID 848;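 active = cell count reduction exceeding the screen mean by over 5 SD, scaled to untreated wells per plate, cut at about 78% in these data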;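 note: cells counted after 24 h of TNF alpha exposure following the 1 h pretreatment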
VCAM1 TNFa inh: reduces TNF alpha induced VCAM1 expression in HUVEC | inhibition, % at 2 µM | HUVEC TNFa-induced VCAM-1 immunofluorescence, high-content imaging | actives 0.48% (n = 95,000);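 active = inhibition above the batch mean plus 3 SD, with images confirmed as a hit by eye, cut at about 37% in these data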;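 note: 0% = TNF-stimulated DMSO wells and 100% = unstimulated control wells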
E-sel TNF inh: blocks E-selectin expression induced by TNF alpha | actives 0.71% (n = 120,000) | inhibition, % at 2 µM | HUVEC TNFa-induced E-selectin immunofluorescence, high content;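 active = inhibition above the batch mean plus 3 SD, and confirmed as a hit on visual image review, cut at about 43% in these data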;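 note: 0% = TNF-stimulated DMSO wells and 100% = unstimulated control wells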
cytoskel mod: modifiers of cytoskeleton assembly | inhibition, % at 2 µM | HUVEC TNFa F-actin phalloidin imaging, high content | actives 0.18% (n = 91,000);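 active = inhibition above the batch mean plus 3 SD and confirmed as a hit by visual image inspection, cut at about 30% in these data, passing the limit was not always enough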
An asterisk follows results filed as active; . = no result given.

SMILES	HUVEC tox TNFa	VCAM1 TNFa inh	E-sel TNF inh	cytoskel mod
FC(F)(F)c1cnc2c(-c3ccccc3)n[nH]c2c1	.	.	68*	.
C(=C/c1ccnc2nc(SC/C=C/c3ccccc3)nn12)/c1ccccc1	-15	8	12	-12
CCOC(=O)N1CCC(N(CCOC)C(=O)Nc2ccc(Cl)cc2)CC1	.	.	80*	.
C/C(=N\OC(=O)C1CC1)C1CC1c1ccc(F)cc1 (centres undefined)	.	.	-10	.
O=C(NCCc1ccc(Cl)cc1)C1CCC(=O)N1Cc1ccc(F)cc1 (centres undefined)	-60	12	19	13
Cc1c(C(=O)NC(C)c2ccncc2)oc2ccccc12 (centres undefined)	-10	0	100*	8
COc1ccc(/C=C/C(=O)Nc2ccc(OC)nc2)cc1	.	.	-7	.
CCOC(=O)c1cnc(-n2nc(C)cc2C)nc1NCc1ccccc1	76	92*	.	-49
CN1CCN(C(=O)CCc2nc3ccccc3c(=O)[nH]2)CC1	-11	-15	12	-5
N#CC1=C2SCC(O)(c3ccccc3)N2C(=O)CC1c1cccs1 (centres undefined)	17	17	.	35*
COCCOC(=O)c1[nH]c2c(c1C)C(=O)CC(c1ccccc1)C2 (centres undefined)	60	56*	14	22
N/C(CN1CCCC1=O)=N\OC(=O)c1ccccc1Cl	-15	-5	.	9
CC(C)NC(=O)CSc1nc(N)c(-c2ccccc2)c(=O)[nH]1	.	.	-40	.
COC(=O)Sc1nc(N2CCOCC2)c2c(c1C#N)CC(C)(C)OC2	-18	41*	.	5
O=C(Nc1ccc(Oc2ccccc2)cc1)C1CCCN(c2ncccn2)C1 (centres undefined)	-5	1	-23	71*
Cc1ccc(C)n1NC(=O)c1cccs1	41	22	100*	-47
Cc1ccc(NC(=O)Cn2cnc3sc(C(=O)NCCN(C)C)c(C)c3c2=O)cc1Cl	-1	9	50*	-15
COC(=O)N/N=C/c1ccc(-c2cc(Cl)ccc2Cl)o1	.	.	-5	.
CCn1c2ccc(/C(C)=N\O)cc2c2cc(/C(C)=N\O)ccc21	-7	-1	100*	37
COc1cccc(/C=N/NC(=O)CSc2nnc(C)n2-c2ccccc2)c1O	-8	6	-21	-17
CCOC(=O)c1c(C)c(C(=O)NC(C)COC)c(C)n1C (centres undefined)	.	.	-24	.
Cn1cc(/C=N/n2cnc3scc(-c4ccc(Cl)cc4)c3c2=O)c2ccccc21	65	75*	.	-205
Cc1cc(-c2c(C)[nH]n(-c3ccccc3)c2=O)n(-c2ccccc2)n1	25	19	100*	14
CC(=O)c1c(C(C)=O)c(C)n(NC(=O)c2ccccc2O)c1C	-16	-4	2	76*
C=CCc1ccccc1OCC(O)CN(C(C)C)C(C)C (centres undefined)	0	0	-2	-4
SMILES	HUVEC tox TNFa	VCAM1 TNFa inh	E-sel TNF inh	cytoskel mod
COc1ccc(S(=O)(=O)Cc2ccc(C(=O)NC3CCCC3)o2)cc1	-12	4	.	-1
CN1c2ccccc2C2(C)CCCC3=Cc4cccc([N+](=O)[O-])c4OC312 (centres undefined)	.	.	69*	.
CCCC(=O)C1=C(O)C(C(=O)OC)C(C)(C)CC1=Nc1ccc(N)cc1 (centres undefined)	-30	16	59*	-18
Cc1cc(NC(=O)CSc2nnnn2C)n(-c2ccccc2)n1	-52	-6	14	35*
COc1cc2c(cc1OC)C(c1cc3ccccc3oc1=O)=NC(C)(C)C2	-8	-9	6	-2
O=C(NCc1ccco1)c1ccc(CS(=O)(=O)Cc2ccc(Cl)cc2)o1	79*	93*	.	-10
O=C(NCN1C(=O)C2C3C=CC(C3)C2C1=O)Nc1nncs1 (centres undefined)	58	11	100*	0
Cn1c(O)c(C=NCC2CCNCC2)c(=O)n(C)c1=O	-4	12	-2	0
Cc1nn(CCO)c2nc(-c3cccs3)cc(C(F)(F)F)c12	.	.	3	.
CC1=NN(/C(=N\c2nnc(C)s2)Nc2ccc(C(C)(C)C)cc2)[C@H](c2ccc(C)cc2)S1	-10	5	4	3
Cc1cccc(OCC(=O)Nc2cc(C)ccc2O)c1	-4	58*	-16	-9
COc1ccc(C2C(C(=O)Nc3cccnc3)=C(C)Nc3nc(-c4cccs4)nn32)cc1 (centres undefined)	-31	17	100*	-15
CCn1c(COc2c(C)cccc2C)nnc1SCC(=O)N1CCN(c2ccccc2)CC1	4	6	-19	4
Cc1cc(C)c(/C=N/NC(N)=O)c(C)c1/C=N/NC(N)=O	44	69*	-29	-104
CCOc1ccccc1C(=O)NCCC(=O)O	.	.	-19	100*
O=C(Cn1ncc2c(=O)oc3ccccc3c21)N1CCC(N2CCCCC2)CC1	.	.	-3	.
O=C(Nc1ccc(Cl)cc1)Nc1nnc(CSc2ccc(Cl)cc2)s1	.	.	64*	.
COc1nc(N)c(S(=O)(=O)c2ccc(C)cc2)cc1C#N	-2	-2	17	-44
Cc1cccc(OCCCC(=O)O)c1	10	9	65*	-15
CC(=O)N(CN1C(=O)c2ccccc2C1=O)c1ccc2c(c1)oc1ccccc12	.	.	5	.
O=C(/C=C\Nc1cccc(F)c1)c1cccs1	-31	3	70*	40
COc1ccc(N2CCN(c3ncnc4c3cnn4-c3ccc(C)cc3C)CC2)cc1	-20	7	12	-15
COc1ccccc1N1CCN(C(=O)CSc2nnc3c4ccccc4nc(Cc4ccccc4)n23)CC1	.	.	0	.
CCC(=O)NCC(c1ccco1)N1CCN(c2ccc(OC)cc2)CC1 (centres undefined)	.	.	39	.
Cc1nn(CC#N)c(=O)n1-c1cccc(F)c1	-33	1	19	18
SMILES	HUVEC tox TNFa	VCAM1 TNFa inh	E-sel TNF inh	cytoskel mod
CCOC(=O)c1cc(-c2ccccc2)sc1NC(=S)Nc1cccc(C)n1	4	4	54*	-34
Cc1ccc(S(=O)(=O)N(CC(=O)NC2CCCC2)c2cccc(C)c2)cc1	.	.	9	.
COc1ccc(S(=O)(=O)Cc2ccc(C(=O)N3CCOCC3)o2)cc1	.	.	95*	.
CO/N=C/C(=N\Nc1ccc(OC)cc1)C(=O)c1ccc(F)cc1	.	.	-11	.
COC(=O)c1cnc(SCc2ccc(C)cc2)n1C	.	.	69*	.
CCCCC(=O)Nc1cc(OC)c(NC(=O)C2CCCCC2)cc1OC	-10	-10	-9	-24
COc1cc(S(=O)(=O)NC2CCCCC2C)ccc1Cl (centres undefined)	3	19	51*	1
O=C(c1cccc(C(F)(F)F)c1)N1CCCC1	-24	-18	-22	8
COc1ccc(C(C)(C)C)cc1S(=O)(=O)N1CCN(C)CC1	-22	93*	11	21
CCN1c2ccccc2-c2nc3ccccc3n2C1c1cccnc1 (centres undefined)	-14	-24	100*	8
O=c1[nH]c2cc(NCCO)c([N+](=O)[O-])cc2[nH]1	.	.	73*	.
CCC(C)NS(=O)(=O)c1ccc(OCC(=O)NCc2ccco2)cc1 (centres undefined)	-1	1	14	-8
CCOC(=O)/C(=C\c1cccnc1)C(=O)c1cc(C(C)=O)c(Nc2ccccc2)s1	37	54*	18	.
